# In article PMC11062922 (Nature Chemical Biology, 2023):
# Legend:
# AKT2 = tested on: AKT2; parameters: species or system human, MV4-11 + K-562 + COLO205 + SK-N-BE2 + OVCAR-8; settings: read-out: apparent Kd; compound concentrations: 100 nM and 1000 nM (sheet 'Samples'), CATDS: 0.183770633421974; n = 1
# CSNK1D = tested on: CSNK1D; parameters: species or system human, MV4-11 + K-562 + COLO205 + SK-N-BE2 + OVCAR-8; settings: read-out: apparent Kd; compound concentrations: 100 nM and 1000 nM (sheet 'Samples'), CATDS: 0.20295054988008099; n = 1
# DYNC1LI1 = tested on: DYNC1LI1; parameters: species or system human, MV4-11 + K-562 + COLO205 + SK-N-BE2 + OVCAR-8; settings: read-out: apparent Kd; compound concentrations: 100 nM and 1000 nM (sheet 'Samples'), CATDS: 0.215188969129953; n = 1
# MAPK14 = tested on: MAPK14; parameters: species or system human, MV4-11 + K-562 + COLO205 + SK-N-BE2 + OVCAR-8; settings: read-out: apparent Kd; compound concentrations: 100 nM and 1000 nM (sheet 'Samples'), CATDS: 0.21262407645477699; n = 1
# NQO1 = tested on: NQO1; parameters: species or system human, MV4-11 + K-562 + COLO205 + SK-N-BE2 + OVCAR-8; settings: read-out: apparent Kd; compound concentrations: 100 nM and 1000 nM (sheet 'Samples'), CATDS: 0.18936127019719301; n = 1
# AKT3 = tested on: AKT3; parameters: species or system human, MV4-11 + K-562 + COLO205 + SK-N-BE2 + OVCAR-8; settings: read-out: apparent Kd; compound concentrations:100 nM and 1000 nM (sheet 'Samples'); n = 1
# AURKB = tested on: AURKB; parameters: species or system human, MV4-11 + K-562 + COLO205 + SK-N-BE2 + OVCAR-8; settings: read-out: apparent Kd; compound concentrations:100 nM and 1000 nM (sheet 'Samples'); n = 1
# BMP2K = tested on: BMP2K; parameters: species or system human, MV4-11 + K-562 + COLO205 + SK-N-BE2 + OVCAR-8; settings: read-out: apparent Kd; compound concentrations:100 nM and 1000 nM (sheet 'Samples'); n = 1
# CSNK2A1;CSNK2A3 = tested on: CSNK2A1;CSNK2A3; parameters: species or system human, MV4-11 + K-562 + COLO205 + SK-N-BE2 + OVCAR-8; settings: read-out: apparent Kd; compound concentrations:100 nM and 1000 nM (sheet 'Samples'); n = 1
# CSNK2A2 = tested on: CSNK2A2; parameters: species or system human, MV4-11 + K-562 + COLO205 + SK-N-BE2 + OVCAR-8; settings: read-out: apparent Kd; compound concentrations:100 nM and 1000 nM (sheet 'Samples'); n = 1
# JAK1 = tested on: JAK1; parameters: species or system human, MV4-11 + K-562 + COLO205 + SK-N-BE2 + OVCAR-8; settings: read-out: apparent Kd; compound concentrations:100 nM and 1000 nM (sheet 'Samples'); n = 1
# Q6ZSR9 = Q6ZSR9 (human, UniProt Q6ZSR9); parameters: species or system MV4-11 + K-562 + COLO205 + SK-N-BE2 + OVCAR-8; settings: read-out: apparent Kd; compound concentrations:100 nM and 1000 nM (sheet 'Samples'); n = 1
# Q6ZSR9, sequence (Q6ZSR9 whole entry, looked up): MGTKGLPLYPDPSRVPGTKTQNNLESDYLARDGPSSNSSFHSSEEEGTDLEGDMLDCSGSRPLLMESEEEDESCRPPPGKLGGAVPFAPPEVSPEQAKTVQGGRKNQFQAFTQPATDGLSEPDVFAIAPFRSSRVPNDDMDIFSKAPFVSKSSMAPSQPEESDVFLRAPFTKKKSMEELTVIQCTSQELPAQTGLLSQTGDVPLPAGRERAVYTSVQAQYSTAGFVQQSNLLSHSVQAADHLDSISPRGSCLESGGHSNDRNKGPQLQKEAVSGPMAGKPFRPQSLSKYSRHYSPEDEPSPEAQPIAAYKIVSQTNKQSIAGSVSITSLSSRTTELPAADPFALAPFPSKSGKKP
Compound,potency estimated from few doses (AKT2) [nM],potency estimated from few doses (CSNK1D) [nM],potency estimated from few doses (DYNC1LI1) [nM],potency estimated from few doses (MAPK14) [nM],potency estimated from few doses (NQO1) [nM],potency estimated from few doses (AKT3) [nM],potency estimated from few doses (AURKB) [nM],potency estimated from few doses (BMP2K) [nM],potency estimated from few doses (CSNK2A1;CSNK2A3) [nM],potency estimated from few doses (CSNK2A2) [nM],potency estimated from few doses (JAK1) [nM],potency estimated from few doses (Q6ZSR9) [nM]
CSc1nccc(-c2c(-c3ccc(F)cc3)ncn2CCCN2CCOCC2)n1.Cl [SB-217146-A],2140,1740,1560,1590,2010,,,,,,,
NC(=O)Nc1sc(-c2ccc(F)cc2)cc1C(N)=O [GW789449X],,,,,,1830,1310,1260,1730,1130,711,1370
